The target in assay [1] is T1, Inhibitor of nuclear factor kappa-B kinase subunit epsilon (Homo sapiens) (UniProt Q14164).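 Also: reported values are averaged percent inhibition figures against human IKKε.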
T1 sequence (whole entry): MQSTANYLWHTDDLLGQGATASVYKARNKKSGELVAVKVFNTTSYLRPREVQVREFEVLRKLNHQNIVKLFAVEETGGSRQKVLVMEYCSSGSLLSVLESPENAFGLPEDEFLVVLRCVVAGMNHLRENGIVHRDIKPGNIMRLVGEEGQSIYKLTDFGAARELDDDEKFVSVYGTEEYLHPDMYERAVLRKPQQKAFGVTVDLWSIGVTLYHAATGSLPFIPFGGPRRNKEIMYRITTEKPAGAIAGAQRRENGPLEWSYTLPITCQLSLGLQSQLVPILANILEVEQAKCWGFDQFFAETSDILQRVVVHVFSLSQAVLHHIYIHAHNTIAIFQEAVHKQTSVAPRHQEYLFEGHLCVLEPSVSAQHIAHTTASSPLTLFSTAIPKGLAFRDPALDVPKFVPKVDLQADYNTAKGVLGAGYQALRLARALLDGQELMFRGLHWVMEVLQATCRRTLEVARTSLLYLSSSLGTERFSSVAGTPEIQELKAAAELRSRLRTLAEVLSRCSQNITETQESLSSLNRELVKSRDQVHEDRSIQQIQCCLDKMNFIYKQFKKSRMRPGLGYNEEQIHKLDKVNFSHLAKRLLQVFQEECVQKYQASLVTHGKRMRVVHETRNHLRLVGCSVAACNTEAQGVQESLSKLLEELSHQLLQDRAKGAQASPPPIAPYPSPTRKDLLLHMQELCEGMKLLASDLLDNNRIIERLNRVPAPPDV
The following applies: at 1 µM.

Assay [2] concerns the target T2, Serine/threonine-protein kinase Nek1 (Homo sapiens) (UniProt Q96PY6).
T2 sequence (whole entry): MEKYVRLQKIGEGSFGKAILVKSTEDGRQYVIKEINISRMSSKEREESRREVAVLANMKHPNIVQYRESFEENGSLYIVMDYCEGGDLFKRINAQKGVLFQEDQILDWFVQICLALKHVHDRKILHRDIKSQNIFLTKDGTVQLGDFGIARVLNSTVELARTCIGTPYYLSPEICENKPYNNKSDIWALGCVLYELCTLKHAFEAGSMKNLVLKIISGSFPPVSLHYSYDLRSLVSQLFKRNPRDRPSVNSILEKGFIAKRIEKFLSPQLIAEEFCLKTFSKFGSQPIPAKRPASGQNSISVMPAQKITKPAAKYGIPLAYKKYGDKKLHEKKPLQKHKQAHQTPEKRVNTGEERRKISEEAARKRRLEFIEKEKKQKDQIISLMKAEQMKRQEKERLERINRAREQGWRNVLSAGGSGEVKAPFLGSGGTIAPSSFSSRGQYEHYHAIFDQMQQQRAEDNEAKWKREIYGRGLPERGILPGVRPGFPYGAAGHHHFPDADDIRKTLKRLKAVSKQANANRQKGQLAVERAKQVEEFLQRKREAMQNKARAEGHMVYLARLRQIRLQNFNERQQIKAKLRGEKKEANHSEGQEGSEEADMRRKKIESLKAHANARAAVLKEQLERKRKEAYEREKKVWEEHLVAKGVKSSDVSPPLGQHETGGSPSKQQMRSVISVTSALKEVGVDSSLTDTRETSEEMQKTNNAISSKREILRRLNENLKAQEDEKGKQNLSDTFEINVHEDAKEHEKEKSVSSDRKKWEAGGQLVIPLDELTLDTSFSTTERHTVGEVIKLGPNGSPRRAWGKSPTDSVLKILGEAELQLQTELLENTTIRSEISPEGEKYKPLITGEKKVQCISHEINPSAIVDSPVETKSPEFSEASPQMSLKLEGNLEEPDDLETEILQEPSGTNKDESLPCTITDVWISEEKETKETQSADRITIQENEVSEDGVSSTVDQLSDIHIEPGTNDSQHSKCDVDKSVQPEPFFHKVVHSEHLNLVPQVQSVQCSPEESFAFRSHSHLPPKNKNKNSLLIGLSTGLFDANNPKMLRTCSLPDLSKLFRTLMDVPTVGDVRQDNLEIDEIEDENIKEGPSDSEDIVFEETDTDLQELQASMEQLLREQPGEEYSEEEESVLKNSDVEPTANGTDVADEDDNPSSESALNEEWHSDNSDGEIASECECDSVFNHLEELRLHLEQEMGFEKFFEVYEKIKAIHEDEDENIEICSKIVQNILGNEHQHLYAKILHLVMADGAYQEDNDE
The following applies: at 0.1 µM.

Assay [3] has as its target T2, Serine/threonine-protein kinase Nek1 (Homo sapiens). The following applies: at 1 µM.
The target in assay [4] is T3, Serine/threonine-protein kinase Nek2 (Homo sapiens) (UniProt P51955).
T3 sequence (whole entry): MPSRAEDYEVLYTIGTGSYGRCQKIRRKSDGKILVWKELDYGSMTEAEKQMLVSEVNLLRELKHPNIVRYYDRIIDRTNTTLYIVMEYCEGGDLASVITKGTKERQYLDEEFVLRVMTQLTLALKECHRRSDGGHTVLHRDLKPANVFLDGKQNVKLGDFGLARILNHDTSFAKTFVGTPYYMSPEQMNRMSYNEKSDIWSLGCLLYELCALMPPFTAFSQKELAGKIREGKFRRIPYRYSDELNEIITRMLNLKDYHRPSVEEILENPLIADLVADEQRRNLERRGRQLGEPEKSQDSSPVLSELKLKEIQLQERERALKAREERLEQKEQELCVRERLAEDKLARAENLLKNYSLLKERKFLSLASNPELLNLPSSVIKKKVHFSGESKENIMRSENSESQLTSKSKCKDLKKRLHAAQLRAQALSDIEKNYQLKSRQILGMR
The following applies: at 0.1 µM.

For assay [5], the target named is T3, Serine/threonine-protein kinase Nek2 (Homo sapiens). The following applies: at 1 µM.
The target of assay [6] is Serine/threonine-protein kinase Nek6 (Homo sapiens) (UniProt Q9HC98). The following applies: at 0.1 µM.
Chain of Serine/threonine-protein kinase Nek6 (Homo sapiens) (Q9HC98 whole entry): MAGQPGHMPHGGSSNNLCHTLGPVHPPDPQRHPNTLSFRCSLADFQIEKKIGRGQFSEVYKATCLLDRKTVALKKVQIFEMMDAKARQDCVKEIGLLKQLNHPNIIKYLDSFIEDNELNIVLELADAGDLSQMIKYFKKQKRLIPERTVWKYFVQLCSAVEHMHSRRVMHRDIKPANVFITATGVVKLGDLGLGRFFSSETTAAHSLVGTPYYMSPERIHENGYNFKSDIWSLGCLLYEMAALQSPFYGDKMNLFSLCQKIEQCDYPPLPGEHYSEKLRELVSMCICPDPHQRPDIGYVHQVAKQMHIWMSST
For assay [7] the target is unchanged. The following applies: at 1 µM.
Assay [8] addresses Serine/threonine-protein kinase Nek7 (Homo sapiens) (UniProt Q8TDX7). The following applies: at 0.1 µM.
The target is the same in assay [9]. The following applies: at 1 µM.
In assay [10] the target is T4, Serine/threonine-protein kinase Nek9 (Homo sapiens) (UniProt Q8TD19).
T4 sequence (whole entry): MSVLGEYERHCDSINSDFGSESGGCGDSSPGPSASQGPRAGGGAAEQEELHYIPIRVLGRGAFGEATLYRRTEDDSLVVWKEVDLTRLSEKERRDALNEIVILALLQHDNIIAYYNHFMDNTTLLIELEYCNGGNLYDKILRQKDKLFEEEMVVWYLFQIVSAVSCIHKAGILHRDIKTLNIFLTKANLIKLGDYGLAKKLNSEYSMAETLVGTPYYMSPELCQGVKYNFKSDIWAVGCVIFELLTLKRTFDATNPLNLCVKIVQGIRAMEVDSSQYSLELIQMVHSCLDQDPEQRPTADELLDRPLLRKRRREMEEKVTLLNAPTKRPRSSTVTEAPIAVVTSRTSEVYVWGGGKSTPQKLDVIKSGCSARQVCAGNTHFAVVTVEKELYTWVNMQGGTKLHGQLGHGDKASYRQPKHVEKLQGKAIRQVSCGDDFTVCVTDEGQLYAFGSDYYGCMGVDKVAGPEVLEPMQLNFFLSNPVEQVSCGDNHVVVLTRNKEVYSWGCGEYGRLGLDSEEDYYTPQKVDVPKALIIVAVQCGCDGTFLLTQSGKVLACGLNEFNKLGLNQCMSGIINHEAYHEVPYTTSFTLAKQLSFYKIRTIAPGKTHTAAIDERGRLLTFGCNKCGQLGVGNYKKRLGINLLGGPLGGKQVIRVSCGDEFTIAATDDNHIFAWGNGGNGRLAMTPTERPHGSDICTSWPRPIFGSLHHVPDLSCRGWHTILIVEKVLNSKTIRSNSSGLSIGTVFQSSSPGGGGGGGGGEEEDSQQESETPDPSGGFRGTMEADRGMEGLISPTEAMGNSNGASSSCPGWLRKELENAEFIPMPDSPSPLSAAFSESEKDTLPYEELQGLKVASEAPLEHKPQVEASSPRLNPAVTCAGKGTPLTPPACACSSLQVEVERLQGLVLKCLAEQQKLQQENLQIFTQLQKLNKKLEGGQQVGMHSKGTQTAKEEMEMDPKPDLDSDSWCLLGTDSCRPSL
The following applies: at 0.1 µM.

Assay [11] addresses T4, Serine/threonine-protein kinase Nek9 (Homo sapiens). The following applies: at 1 µM.
Assay [12] deals with Serine/threonine-protein kinase PLK1 (Homo sapiens) (UniProt P53350). The following applies: at 0.1 µM.
Chain of Serine/threonine-protein kinase PLK1 (Homo sapiens) (P53350 whole entry): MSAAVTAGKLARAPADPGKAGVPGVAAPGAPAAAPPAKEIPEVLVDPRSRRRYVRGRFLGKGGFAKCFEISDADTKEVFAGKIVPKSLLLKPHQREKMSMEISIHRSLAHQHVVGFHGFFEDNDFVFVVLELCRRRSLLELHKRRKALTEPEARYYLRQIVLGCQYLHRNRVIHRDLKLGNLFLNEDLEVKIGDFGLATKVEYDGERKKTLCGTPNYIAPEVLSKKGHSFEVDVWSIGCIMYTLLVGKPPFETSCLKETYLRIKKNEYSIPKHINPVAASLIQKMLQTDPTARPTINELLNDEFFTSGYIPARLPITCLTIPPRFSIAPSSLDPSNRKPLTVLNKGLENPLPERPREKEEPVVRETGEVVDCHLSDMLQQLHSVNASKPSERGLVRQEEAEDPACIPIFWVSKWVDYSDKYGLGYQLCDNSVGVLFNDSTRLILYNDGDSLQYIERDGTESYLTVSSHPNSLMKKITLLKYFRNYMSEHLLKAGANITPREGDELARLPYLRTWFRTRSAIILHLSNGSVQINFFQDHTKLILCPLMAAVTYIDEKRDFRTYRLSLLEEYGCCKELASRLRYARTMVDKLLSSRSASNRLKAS
Assay [13] shares this target. The following applies: at 1 µM.
The target of assay [14] is T5, Dual specificity protein kinase TTK (Homo sapiens) (UniProt P33981).
T5 sequence (whole entry): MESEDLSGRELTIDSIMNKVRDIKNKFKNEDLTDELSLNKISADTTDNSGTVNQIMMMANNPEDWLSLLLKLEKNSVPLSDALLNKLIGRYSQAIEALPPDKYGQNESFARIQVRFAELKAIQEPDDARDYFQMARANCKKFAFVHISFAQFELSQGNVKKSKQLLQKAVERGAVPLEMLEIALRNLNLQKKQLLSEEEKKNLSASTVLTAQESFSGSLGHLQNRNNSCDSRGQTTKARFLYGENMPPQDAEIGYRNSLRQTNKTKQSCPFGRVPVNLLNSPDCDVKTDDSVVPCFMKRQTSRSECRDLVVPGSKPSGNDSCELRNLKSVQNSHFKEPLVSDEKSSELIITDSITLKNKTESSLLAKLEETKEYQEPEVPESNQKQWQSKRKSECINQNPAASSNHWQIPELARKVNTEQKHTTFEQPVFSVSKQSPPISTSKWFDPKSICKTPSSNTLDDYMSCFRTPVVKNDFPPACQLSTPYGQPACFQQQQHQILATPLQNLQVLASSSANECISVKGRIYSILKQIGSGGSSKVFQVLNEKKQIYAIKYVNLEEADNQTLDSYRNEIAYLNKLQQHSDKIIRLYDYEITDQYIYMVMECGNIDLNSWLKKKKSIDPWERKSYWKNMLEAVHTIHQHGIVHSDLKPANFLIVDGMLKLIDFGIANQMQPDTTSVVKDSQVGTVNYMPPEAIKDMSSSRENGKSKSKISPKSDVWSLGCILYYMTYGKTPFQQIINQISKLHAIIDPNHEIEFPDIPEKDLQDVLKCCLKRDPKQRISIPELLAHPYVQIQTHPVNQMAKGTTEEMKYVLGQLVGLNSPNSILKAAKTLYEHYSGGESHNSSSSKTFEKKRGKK
The following applies: at 0.1 µM.

Assay [15] concerns T6, Receptor-type tyrosine-protein kinase FLT3 (Homo sapiens), P36888 [D835Y].
T6 sequence (whole entry): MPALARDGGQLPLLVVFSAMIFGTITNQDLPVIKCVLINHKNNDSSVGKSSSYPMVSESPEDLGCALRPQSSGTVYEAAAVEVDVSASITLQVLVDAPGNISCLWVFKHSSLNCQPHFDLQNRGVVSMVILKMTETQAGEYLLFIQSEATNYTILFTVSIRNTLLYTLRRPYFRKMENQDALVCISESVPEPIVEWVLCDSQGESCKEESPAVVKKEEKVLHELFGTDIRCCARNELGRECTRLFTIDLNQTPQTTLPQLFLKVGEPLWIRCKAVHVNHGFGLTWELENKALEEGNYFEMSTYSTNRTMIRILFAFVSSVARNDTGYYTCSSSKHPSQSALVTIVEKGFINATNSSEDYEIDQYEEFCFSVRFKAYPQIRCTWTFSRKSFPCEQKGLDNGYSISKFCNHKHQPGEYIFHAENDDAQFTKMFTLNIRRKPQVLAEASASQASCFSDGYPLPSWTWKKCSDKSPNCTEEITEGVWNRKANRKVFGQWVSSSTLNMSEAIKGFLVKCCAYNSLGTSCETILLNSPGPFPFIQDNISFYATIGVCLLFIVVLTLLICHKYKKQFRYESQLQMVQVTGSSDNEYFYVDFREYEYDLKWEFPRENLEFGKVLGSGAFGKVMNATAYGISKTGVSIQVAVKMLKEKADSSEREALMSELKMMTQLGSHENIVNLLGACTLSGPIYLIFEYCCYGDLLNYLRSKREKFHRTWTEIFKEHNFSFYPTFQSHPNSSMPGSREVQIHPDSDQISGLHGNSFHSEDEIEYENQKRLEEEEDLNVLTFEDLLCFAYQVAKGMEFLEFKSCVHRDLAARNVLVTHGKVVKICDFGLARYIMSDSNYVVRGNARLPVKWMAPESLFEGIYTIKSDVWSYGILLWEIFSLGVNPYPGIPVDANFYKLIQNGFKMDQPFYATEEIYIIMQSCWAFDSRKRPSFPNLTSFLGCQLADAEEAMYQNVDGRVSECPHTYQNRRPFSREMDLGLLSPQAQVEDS
The following applies: at 1 µM.

Assay [16] concerns the target Vascular endothelial growth factor receptor 3 (Homo sapiens) (UniProt P35916). The following applies: at 0.1 µM.
Assay [17] has the same target. The following applies: at 1 µM.
Assay [18] has as its target Macrophage colony-stimulating factor 1 receptor (Homo sapiens) (UniProt P07333). The following applies: at 0.1 µM.
Assay [19] shares this target. The following applies: at 1 µM.
Assay [20] addresses Tyrosine-protein kinase Fyn (Homo sapiens) (UniProt P06241). The following applies: at 0.1 µM.

Our source for the inhibition values is ChEMBL document CHEMBL1961873, “Compounds: GSK PKIS; Assays: Nanosyn kinase panel” (2012).

Chain of Serine/threonine-protein kinase Nek7 (Homo sapiens) (Q8TDX7 whole entry, looked up): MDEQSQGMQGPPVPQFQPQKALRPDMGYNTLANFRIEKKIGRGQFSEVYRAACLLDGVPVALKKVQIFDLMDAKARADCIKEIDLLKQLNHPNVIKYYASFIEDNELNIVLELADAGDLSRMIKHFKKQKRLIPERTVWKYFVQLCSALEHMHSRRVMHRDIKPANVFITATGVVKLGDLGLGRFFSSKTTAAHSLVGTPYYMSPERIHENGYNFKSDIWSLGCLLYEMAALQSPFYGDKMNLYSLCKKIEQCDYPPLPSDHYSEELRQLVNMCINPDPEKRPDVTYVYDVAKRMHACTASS
Chain of Macrophage colony-stimulating factor 1 receptor (Homo sapiens) (P07333 whole entry): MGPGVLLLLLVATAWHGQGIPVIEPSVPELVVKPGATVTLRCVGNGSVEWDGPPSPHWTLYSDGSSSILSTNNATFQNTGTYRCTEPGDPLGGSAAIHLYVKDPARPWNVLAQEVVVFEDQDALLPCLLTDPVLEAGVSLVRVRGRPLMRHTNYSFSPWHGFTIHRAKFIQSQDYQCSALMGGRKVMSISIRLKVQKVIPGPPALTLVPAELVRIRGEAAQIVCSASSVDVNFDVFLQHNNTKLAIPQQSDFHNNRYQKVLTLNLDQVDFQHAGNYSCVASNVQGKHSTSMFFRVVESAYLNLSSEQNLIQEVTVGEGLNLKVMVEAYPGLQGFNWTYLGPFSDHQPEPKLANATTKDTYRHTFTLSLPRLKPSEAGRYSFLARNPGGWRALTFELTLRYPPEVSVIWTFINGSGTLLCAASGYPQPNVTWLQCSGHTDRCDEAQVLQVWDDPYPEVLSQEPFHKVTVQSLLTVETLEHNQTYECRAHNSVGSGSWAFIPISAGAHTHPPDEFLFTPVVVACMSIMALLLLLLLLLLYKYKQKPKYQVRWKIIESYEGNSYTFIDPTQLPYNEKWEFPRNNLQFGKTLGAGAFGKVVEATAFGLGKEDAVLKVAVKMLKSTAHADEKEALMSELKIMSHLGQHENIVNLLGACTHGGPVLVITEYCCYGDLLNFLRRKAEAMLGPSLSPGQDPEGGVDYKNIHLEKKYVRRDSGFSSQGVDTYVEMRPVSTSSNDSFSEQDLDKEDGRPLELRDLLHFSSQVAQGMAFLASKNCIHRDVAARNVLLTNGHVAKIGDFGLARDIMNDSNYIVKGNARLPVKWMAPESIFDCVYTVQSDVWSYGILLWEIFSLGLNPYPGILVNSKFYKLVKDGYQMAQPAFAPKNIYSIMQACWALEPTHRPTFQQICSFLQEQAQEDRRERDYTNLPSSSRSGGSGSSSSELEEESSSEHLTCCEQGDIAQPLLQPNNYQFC
Chain of Vascular endothelial growth factor receptor 3 (Homo sapiens) (P35916 whole entry): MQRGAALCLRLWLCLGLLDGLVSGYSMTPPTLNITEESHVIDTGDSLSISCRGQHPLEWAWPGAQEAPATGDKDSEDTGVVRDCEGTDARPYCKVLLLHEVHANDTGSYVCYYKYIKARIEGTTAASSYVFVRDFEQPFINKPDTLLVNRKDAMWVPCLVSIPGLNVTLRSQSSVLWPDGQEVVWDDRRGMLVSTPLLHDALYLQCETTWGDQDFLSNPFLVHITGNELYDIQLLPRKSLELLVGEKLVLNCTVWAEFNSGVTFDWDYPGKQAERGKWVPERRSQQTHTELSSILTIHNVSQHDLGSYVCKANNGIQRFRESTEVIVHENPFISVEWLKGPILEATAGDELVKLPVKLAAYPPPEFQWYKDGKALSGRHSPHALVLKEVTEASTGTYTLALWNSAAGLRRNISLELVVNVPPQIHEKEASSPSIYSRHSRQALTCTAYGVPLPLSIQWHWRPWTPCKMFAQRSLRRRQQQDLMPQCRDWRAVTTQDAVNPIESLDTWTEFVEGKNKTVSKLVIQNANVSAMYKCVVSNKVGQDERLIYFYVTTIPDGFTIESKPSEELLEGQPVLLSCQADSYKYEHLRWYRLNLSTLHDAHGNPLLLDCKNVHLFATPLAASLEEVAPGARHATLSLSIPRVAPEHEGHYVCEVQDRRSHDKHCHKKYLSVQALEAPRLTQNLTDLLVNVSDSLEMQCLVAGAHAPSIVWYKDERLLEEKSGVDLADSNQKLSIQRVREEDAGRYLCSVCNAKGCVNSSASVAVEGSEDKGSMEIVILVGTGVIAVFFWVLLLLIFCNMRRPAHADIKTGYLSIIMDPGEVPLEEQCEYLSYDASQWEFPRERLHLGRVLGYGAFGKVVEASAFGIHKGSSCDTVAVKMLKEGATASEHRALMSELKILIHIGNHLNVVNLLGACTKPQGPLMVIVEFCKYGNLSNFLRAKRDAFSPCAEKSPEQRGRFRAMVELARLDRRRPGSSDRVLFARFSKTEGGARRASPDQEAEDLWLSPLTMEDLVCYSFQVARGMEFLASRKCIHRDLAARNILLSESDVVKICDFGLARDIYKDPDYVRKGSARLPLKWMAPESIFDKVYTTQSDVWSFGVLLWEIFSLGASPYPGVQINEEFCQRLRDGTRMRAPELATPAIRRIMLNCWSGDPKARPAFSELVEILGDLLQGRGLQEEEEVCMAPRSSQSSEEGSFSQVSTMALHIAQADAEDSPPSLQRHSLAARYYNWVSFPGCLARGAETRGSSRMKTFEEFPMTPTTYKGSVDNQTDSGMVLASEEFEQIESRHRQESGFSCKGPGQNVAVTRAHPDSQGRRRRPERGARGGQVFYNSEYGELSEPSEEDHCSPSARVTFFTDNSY
Chain of Tyrosine-protein kinase Fyn (Homo sapiens) (P06241 2-537 limits assumed): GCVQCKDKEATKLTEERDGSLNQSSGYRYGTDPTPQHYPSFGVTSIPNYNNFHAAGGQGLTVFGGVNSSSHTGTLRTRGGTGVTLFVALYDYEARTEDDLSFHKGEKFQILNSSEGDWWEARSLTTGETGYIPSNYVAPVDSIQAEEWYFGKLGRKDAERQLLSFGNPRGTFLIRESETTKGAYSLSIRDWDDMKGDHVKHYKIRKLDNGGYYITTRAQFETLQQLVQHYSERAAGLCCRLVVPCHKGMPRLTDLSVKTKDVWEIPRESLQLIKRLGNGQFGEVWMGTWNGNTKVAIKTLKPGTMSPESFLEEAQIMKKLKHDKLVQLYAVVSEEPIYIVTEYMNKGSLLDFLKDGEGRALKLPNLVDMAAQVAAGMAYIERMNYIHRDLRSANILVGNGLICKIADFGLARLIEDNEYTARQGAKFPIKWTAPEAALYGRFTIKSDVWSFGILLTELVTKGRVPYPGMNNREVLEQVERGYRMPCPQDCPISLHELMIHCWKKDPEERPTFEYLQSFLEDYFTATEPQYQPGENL

Usually inhibition stands for the share of the control response that was lost under treatment. A higher inhibition goes with strong suppression. Consider `Cc1ccc(Nc2ccnc(Nc3cccc(C(N)=O)c3)n2)cc1O`, for which the inhibition in assay [1] amounted to 19.4%; in [2] it was 2.35%; in assay [3], 3.58%; in assay [4] it was 4%; in assay [5] it was 2.98%; in assay [6], 4.22%. For the same compound, the inhibition amounted to 2.69% in assay [7]; 4.63% in [8]; 4.4% in [9]; 6.86% in [10]; 10.2% in [11]; 3.22% in assay [12]. Moreover, the inhibition is 6.17% in assay [13]; 5.91% in assay [14]; 86.1% in assay [15]; 64% in [16]; 95% in assay [17]; 12.7% in [18]. In addition, the inhibition in [19] stood at 49.9%; in [20] it was 77.2%.
